# Results taken from PubChem BioAssay (NCATS).
# Values joined by “and” are separate entries in the source; they are usually repeats but may differ in a detail not shown here. Identical values can stand only once. Results filed as inconclusive are left out. A call without a number means that no potency is given here. Some compounds were tested as several samples or in several runs, with calls that do not always agree. Active and inactive are the calls of the source. Unless noted, calls follow the shape of the dose curve; as a rule, active = well fitted curve in the direction sought with a large enough effect; inconclusive = small, poorly fitted or top-dose-only effect, or another doubt; inactive = no such curve, though single readings can be large; an effect the other way counts as inactive or inconclusive. *1 amine or outer side, *2 acyl side, *3 side chain or, on linkers, in order; H or OH if unused. Where a SMILES comes first, the peptide text is derived from it. [ ]: non-standard residue; d: D form. The star is where a group is joined. ξ: configuration not given here. X9 = CCC(C)(N*)C(=O)C1CC[C@@H](C(=O)N[C@@H](Cc2ccccc2)C(=O)NCC(=O)O)N1; X8 = O=C([C@@H]1CC(O)CN1[*:1])[*:2]; aIle = CC[C@@H](C)[C@H](N)C(=O)O; Thr(3ξ) = CC(O)[C@H](N)C(=O)O; ξIva = CCC(C)(N)C(=O)O; Aib = CC(C)(N)C(=O)O
# Columns and labels:
# [1] = target: Calcium and integrin-binding protein 1 (Homo sapiens) (UniProt Q99828); experiment: Primary qHTS for Identification of Calcium Integrin Binding Protein 1 (CIB1) Competitor (AID 1508620); conditions: CIB1-GST / FITC-alphaIIb peptide fluorescence polarization; series mostly up to 57.7 µM;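 also: GST tagged CIB1 binding a fluorescein labelled alphaIIb integrin peptide tracer; top concentration of the series differs between compounds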
# In short: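 CIB1-GST (1 uM final) and compound incubated 15 min at room temperature before adding FITC-alphaIIb peptide tracer (100 nM final). Competition for binding read by fluorescence polarization (ex 480, em 540) after another 15 min at room temperature.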
# [2] = target: Cytochrome P450 2C9 (Homo sapiens) (UniProt P11712); experiment: Cytochrome P450 family 2 subfamily C member 9 (CYP2C9) small molecule antagonists: luciferase biochemical (cell-free) qHTS assay (AID 1645842; active = well fitted curve in the direction sought with a large enough effect in the repeat runs; an effect the other way counts as inactive or inconclusive; also: nearly all actives have a fitted effect of over 55% in size; also: potency is read from the fitted curve at half-maximal effect); conditions: P450-Glo CYP2C9 enzyme assay, luciferin luminescence; series mostly up to 57.4 µM
# In short: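 P450-Glo CYP2C9 system: proluciferin substrate with enzyme in mix containing 0.4% BSA, 10 min at room temperature, then NADPH regeneration solution added and incubated 1 h at 37C. Detection reagent stopped reaction; luminescence read after 20 min as RLU.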
# [3] = Primary qHTS for inhibitors of nuclear receptor binding SET domain protein 2 (NSD2) in an RCH-ACV wild type WT cells (2C) (AID 1645877); conditions: RCH-ACV NSD2 WT (2C) viability, CellTiter-Glo, 72 h; series mostly up to 44.9 µM; also: nearly all actives have a fitted effect of over 70% in size; also: potency is read from the fitted curve at half-maximal effect
# [4] = Primary qHTS for inhibitors of nuclear receptor binding SET domain protein 2 (NSD2) in an isogenic RCH-ACV NSD2 p.E1099K mutant (9B) (AID 1645876); conditions: RCH-ACV (leukaemia line) NSD2 E1099K (9B) viability, CellTiter-Glo, 72 h; series mostly up to 44.9 µM; also: nearly all actives have a fitted effect of over 70% in size; also: potency is read from the fitted curve at half-maximal effect
# [5] = target: N-terminal Xaa-Pro-Lys N-methyltransferase 1 (Homo sapiens) (UniProt Q9BV86); experiment: Confirmatory qHTS for Inhibitors of N-terminal methyltransferase 1 (NTMT1): MTaseGlo Assay (AID 1645874); conditions: NTMT1 enzyme, MTase-Glo SAH luminescence; series mostly up to 51.5 µM; also: nearly all actives have a fitted effect of over 65% in size; also: potency is read from the fitted curve at half-maximal effect;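 as to activity change, negative = inhibition: luminescence from SAH made as NTMT1 methylates SPKRIA peptide using SAM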
# In short: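 Inhibition was derived from luminescence after SAH-to-ATP conversion, scaled between no-enzyme and DMSO wells, then fitted by 4-parameter Hill. Conditions: 125 nM NTMT1, 100 uM SAM, 1 uM SPKRIA, 30 min RT.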
# Calcium and integrin-binding protein 1 (Homo sapiens), sequence (Q99828 whole entry, looked up): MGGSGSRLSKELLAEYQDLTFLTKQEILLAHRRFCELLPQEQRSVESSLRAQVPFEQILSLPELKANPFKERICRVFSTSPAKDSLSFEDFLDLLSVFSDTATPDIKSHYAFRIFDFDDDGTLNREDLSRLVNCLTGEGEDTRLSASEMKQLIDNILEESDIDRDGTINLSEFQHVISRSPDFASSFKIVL
# Cytochrome P450 2C9 (Homo sapiens), sequence (P11712 whole entry, looked up): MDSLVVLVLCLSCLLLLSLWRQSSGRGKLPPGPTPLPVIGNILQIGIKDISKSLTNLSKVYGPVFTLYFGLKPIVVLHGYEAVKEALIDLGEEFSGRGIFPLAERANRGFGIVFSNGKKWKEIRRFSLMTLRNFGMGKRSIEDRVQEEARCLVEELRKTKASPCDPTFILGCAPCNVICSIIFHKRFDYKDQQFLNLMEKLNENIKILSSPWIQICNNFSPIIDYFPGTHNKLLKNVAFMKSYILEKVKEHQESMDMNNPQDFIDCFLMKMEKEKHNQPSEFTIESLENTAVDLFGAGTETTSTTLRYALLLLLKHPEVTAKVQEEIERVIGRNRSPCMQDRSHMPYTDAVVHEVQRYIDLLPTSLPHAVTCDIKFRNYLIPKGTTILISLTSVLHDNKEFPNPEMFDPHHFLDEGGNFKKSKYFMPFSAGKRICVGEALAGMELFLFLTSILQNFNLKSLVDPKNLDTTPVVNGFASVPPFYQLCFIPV
# N-terminal Xaa-Pro-Lys N-methyltransferase 1 (Homo sapiens), sequence (Q9BV86 whole entry, looked up): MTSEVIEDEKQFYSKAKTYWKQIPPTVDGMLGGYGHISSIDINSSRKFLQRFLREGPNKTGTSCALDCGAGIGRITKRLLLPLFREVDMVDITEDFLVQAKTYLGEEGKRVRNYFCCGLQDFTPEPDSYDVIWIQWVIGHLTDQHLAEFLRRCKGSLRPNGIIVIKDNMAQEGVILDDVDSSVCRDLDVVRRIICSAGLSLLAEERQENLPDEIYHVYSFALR
smiles,measurement,setting,value
On1ncc(C2CCNCC2)c1-c1cccc(-c2ccccc2)c1,Potency,[1],inactive
same,Potency,[2],inactive
same,Potency,[3],inactive
O=C(NC1CCN(CC(F)(F)F)CC1)c1ccc(-c2cccc(F)c2)nc1,Potency,[1],inactive
same,Potency,[2],inactive
same,Potency,[4],inactive
same,Potency,[3],inactive
CC(C)c1cc2c(c(O)c1O)[C@@]13CCCC(C)(C)C1[C@@H](O)[C@@H]2OC3=O (stereo not given in full),Potency,[1],inactive
same,Potency,[5],inactive
CN1CCN(C2=Nc3ccccc3Nc3ccc(O)cc32)CC1,Potency,[1],inactive
same,Potency,[2],inactive
same,Potency,[4],inactive
same,Potency,[3],inactive
CC(C)Oc1ccc(-c2nc(-c3cccc4c3CCC4NCCC(=O)O)no2)cc1C#N (stereo not given),Potency,[1],inactive
same,Potency,[2],inactive
same,Potency,[4],inactive
same,Potency,[3],inactive
N#Cc1cccc(-c2nc(-c3cccnc3)no2)c1,Potency,[1],inactive
same,Potency,[2],4.65 µM (active)
same,Potency,[4],inactive
same,Potency,[3],inactive
O=C(NCCN1CCCC1)c1cc(-c2ccc(CN3CCOCC3)cc2)nc2ccc(F)cc12,Potency,[1],inactive
same,Potency,[5],inactive
same,Potency,[4],inactive
same,Potency,[3],inactive
CCOc1ncc(S(=O)(=O)N2CCN(CC)CC2)cc1-c1nc2c(CC)n(CCOC)nc2c(=O)[nH]1,Potency,[1],inactive
same,Potency,[2],10.7 µM (active)
same,Potency,[4],inactive
same,Potency,[3],inactive
N#Cc1cccc(-c2c[nH]c3ncnc(N4CCOCC4)c23)c1,Potency,[1],inactive
same,Potency,[5],39.8 µM (active)
O=C(N[C@@H]1CC[C@@H](c2cccc(F)c2F)CN(CC(F)(F)F)C1=O)N1CCC(n2c(=O)[nH]c3ncccc32)CC1,Potency,[1],inactive
same,Potency,[2],12 µM (active)
same,Potency,[3],16.3 µM (active)
O=C(O)CC1CCC(c2ccc(-c3ccc(Nc4ccc(C(F)(F)F)nc4)cn3)cc2)CC1 (stereo not given),Potency,[1],inactive
same,Potency,[2],inactive
same,Potency,[4],inactive
same,Potency,[3],inactive
Cc1c(C)c(NCC(=O)N(C)C2CCN(Cc3ccc(C(N)=O)cc3)CC2)c(C)c(C)c1N,Potency,[1],inactive
same,Potency,[2],7.56 µM (active)
same,Potency,[4],inactive
same,Potency,[3],inactive
CC1(C)CC2C3=CCC4[C@@]5(C)CC[C@H](OC6OCC(O)C(OC7OC(CO)C(O)C(O)C7O)C6O)C(C)(C)C5CC[C@@]4(C)[C@]3(C)C[C@H](O)[C@@]2(CO)[C@H](OC(=O)c2ccccc2)C1 (stereo not given in full),Potency,[1],inactive
same,"activity change, negative = viability loss",[4],-12.4% [at 9.23 µM] (inactive)
COc1cc(C2Oc3c(OC)cc(CCCO)cc3C2CO)ccc1O (stereo not given),Potency,[1],inactive
same,Potency,[4],inactive
CC1(C)C[C@H]2C=C(C=O)[C@]3(C(=O)O)C[C@]3(C)[C@H]2C1,Potency,[1],inactive
same,Potency,[4],inactive
C=C1C(OC(C)=O)C(=O)C2C(C)(C)C(O)CCC2(C)C1CC(OC(C)=O)/C(C)=C/COC(C)=O (stereo not given),Potency,[1],inactive
same,Potency,[4],inactive
C=C1CCC2[C@@](C)(C(=O)O)CCC[C@@]2(C)[C@@H]1CCc1ccoc1 (stereo not given in full),Potency,[1],inactive
same,Potency,[4],inactive
C/C=C/C=C/C=C/C(=O)N(C)C(C(=O)NC(C)C(=O)N1CCCC1C(N)=O)C(C)C (stereo not given),Potency,[1],inactive
same,Potency,[4],inactive
same,Potency,[3],inactive
C=C1CCC2C(C)(C)CC(=O)CC2(C)C1CCC(C)CCO (stereo not given),Potency,[1],inactive
same,Potency,[4],inactive
COC(=O)C(CC1(OC(=O)C(C)C)c2ccccc2N2C(=O)C(C)(C)N(O)C21)n1cnc2ccccc2c1=O (stereo not given),Potency,[1],inactive
same,Potency,[4],inactive
CNc1nc(C)nc(N[C@H]2CCC[C@@H](C(=O)NCc3ccc(C#N)cc3C(F)(F)F)C2)n1,Potency,[1],inactive
same,Potency,[4],inactive
CC[C@@H](C)[C@H](NC(=O)C(C)(C)NC(=O)[C@H](CCC(N)=O)NC(=O)C(C)(CC)NC(=O)[C@H](Cc1c[nH]c2ccccc12)NC(C)=O)C(=O)N[C@H](C(=O)NC(C)(C)C(=O)N[C@@H](CC(C)C)C(=O)NC(C)(C)C(=O)N1CCC[C@H]1C(=O)N[C@@H](CCC(N)=O)C(=O)NC(C)(C)C(=O)N1CC(O)C[C@H]1C(=O)NC(C)(CC)C(=O)C1CC[C@@H](C(=O)N[C@@H](Cc2ccccc2)C(=O)NCC(=O)O)N1)C(C)O (stereo not given in full) (Ac-W[ξIva]Q[Aib][aIle][Thr(3ξ)][Aib]L[Aib]PQ[Aib][X8]-X9),"activity change, negative = inhibition",[1],3.33% [at 12.4 µM] (inactive)
same,"activity change, negative = viability loss",[4],-38.6% [at 4.96 µM] (inactive)
C=C1CC[C@H]2[C@@](C)(CCC(OC3OC(CO)C(O)C(O)C3O)[C@@]2(C)CO)C1C(=O)CC1=CCOC1=O (stereo not given in full),Potency,[1],inactive
same,Potency,[4],inactive
same,Potency,[3],inactive
O=C(/C=C/c1ccc(O)cc1)O[C@@H]1C[C@@](O)(C(=O)O)C[C@@H](O)[C@@H]1O,Potency,[1],inactive
same,Potency,[4],inactive
CC(C)(O)C1OC1C1=CC(=O)C2(C)OC2C1O (stereo not given),Potency,[1],inactive
same,Potency,[4],inactive
CC(O)C/C=C/C=C/C(=O)OC1C=C2COC(=O)C2(O)C2(C)CCCC(C)(C)C12 (stereo not given),Potency,[1],inactive
same,Potency,[4],inactive
O=C(OC1C=C(CO)C2C(OC3OC(CO)C(O)C(O)C3O)OC=CC12O)c1ccc(O)cc1 (stereo not given),Potency,[1],inactive
same,Potency,[4],inactive
CC(C)(CC(=O)N1CCCC1)NCC(=O)N1C[C@@H](F)C[C@H]1C#N,Potency,[1],inactive
same,Potency,[4],inactive
CC1C2=CC(=O)OC2(O)CC2C1CCC1C(C)(C)CCC(O)C21C (stereo not given),Potency,[1],inactive
same,Potency,[4],14.2 µM (active)
Cc1noc2c1-c1ccccc1C(c1ccc(Cl)cc1)=N[C@H]2CC(N)=O,Potency,[1],inactive
same,Potency,[4],inactive and 590 nM (active)
C=C1C(O)CCC2(C)CC3(OC)OC(=O)C(C)=C3CC12 (stereo not given),Potency,[1],inactive
same,Potency,[4],inactive
CC1=C2CC(C)(C)CC2C(O)C2=C(C1)C(=O)OC2O (stereo not given),Potency,[1],inactive
same,Potency,[4],inactive
C/C=C1/[C@H](O[C@@H]2O[C@H](CO)[C@@H](O)[C@H](O)[C@H]2O)OC=C2C(=O)O[C@@H]3C[C@@H](C(C)CO)[C@H](COC(=O)C[C@H]21)[C@H]3C (stereo not given in full),Potency,[1],inactive
same,Potency,[4],inactive
O=C(O)Cn1nnc(-c2ccc(CN(CCCCOc3ccc(CN4CCCC4)cc3)CCc3ccccc3)cc2)n1,Potency,[1],inactive
same,Potency,[4],inactive
C=CC(C)(O)CC/C=C(\C)C(=O)O[C@@H]1[C@@H](O)[C@H](OC(C)(C=C)CC/C=C(\C)C(=O)O)O[C@H](CO)[C@H]1OC(=O)/C(C)=C/CCC(C)(O)C=C (stereo not given in full),Potency,[1],inactive
same,Potency,[4],inactive
CC(=O)NC(C(=O)OC1CCC(C)(C)C2CC=C3C(=O)OCC3C12C)C(C)C (stereo not given),Potency,[1],inactive
same,Potency,[4],inactive
C/C=C1/[C@H](O[C@@H]2O[C@H](CO)[C@@H](O)[C@H](O)[C@H]2O)OC=C(C(=O)OC)[C@H]1CC(=O)OCCc1ccc(OC(=O)C[C@@H]2C(C(=O)OC)=CO[C@@H](O[C@@H]3O[C@H](CO)[C@@H](O)[C@H](O)[C@H]3O)/C2=C/C)cc1,Potency,[1],inactive
same,"activity change, negative = viability loss",[4],-12% [at 9.23 µM] (inactive)
same,"activity change, negative = cell killing",[3],-15% [at 9.23 µM] (inactive)
